# Source: PubChem
# MK inhibit: S. pneumoniae MK inhibitors, primary screen, biochemical, PK/LDH-coupled NADH absorbance. purified MK, PK/LDH-coupled NADH absorbance 340 nm. inhibition, % at 10 µM. actives 0.48% (n = 65,000). AID 555, 2006;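 active = ranked among the strongest by inhibition in the single 10 µM screen, a fixed top-ranked set picked for dose follow-up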
# Abs 340nm: compound light absorbance at 340 nm, profiling panel, artefact control, biochemical, MLSMR library, data from PS, PMK, MK assays | 65,000 tested, under 10 active | fold change at 10 µM | compound absorbance at 340 nm, fold over control;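 active = at 10 µM dose, initial 340 nm absorbance at least 2 fold that of control wells; inactive = change under 2 fold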;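 also: initial absorbance extrapolated from kinetic A340 decline of NADH oxidation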
# Autofluor 339: intrinsic fluorescence of library compounds, ex339/em460 – biochemical, MLSMR library, data from DPM-DC assay, artefact control, profiling panel | fluorescence fold increase at 10 µM | compound autofluorescence, ex339/em460 nm, NADH buffer; active compounds read high; 1 = no-compound wells, NADH background | actives 5.5% (n = 65,000);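 active = at 10 µM, mean starting fluorescence two-fold or more over control wells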;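 also: signal is the first read of a kinetic run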
# Spn DPM-DC inh: S. pneumoniae DPM-DC inhibitors, primary screen, biochemical, PK/LDH-coupled NADH fluorescence. diphosphomevalonate decarboxylase (Streptococcus pneumoniae D39). purified DPM-DC. calls only at 10 µM. actives 0.49% (n = 65,000). AID 556, 2006;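 active = the 320 compounds with the highest percent inhibition in the single-dose primary screen, excluding strongly autofluorescent ones, cut at about 32% in these data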;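 also: kinetic rate of NADH fluorescence loss reporting ADP formed by the decarboxylase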
# NADH enzymes: inhibitors of PK/LDH coupling enzymes, profiling panel, artefact control, biochemical, MLSMR library | AID 774, 2007 | IC50, µM (highest dose often 10 µM), for inactives: at the highest dose inhibition | actives 0.02% (n = 65,000) | coupled PK/LDH NADH assays, four targets;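 active = single-dose screening hits from any of four coupled enzyme assays that gave an IC50 when retested across doses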;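 also: the DPM-DC format reads NADH fluorescence rather than 340 nm absorbance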
# Spn PMK inh: S. pneumoniae PMK inhibitors, primary screen, biochemical, mevalonate pathway, pilot trial included; phosphomevalonate kinase (Streptococcus pneumoniae D39); purified PMK, PK/LDH-coupled NADH absorbance 340 nm; inhibition, % at 10 µM; actives 0.49% (n = 65,000); AID 539, 2006;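 active = top-ranked compounds by inhibition in the single 10 µM screen, taking a fixed number of the strongest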;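 also: 0% = full reaction with DMSO carrier and 100% = background rate without enzyme reaction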
# Numbers without * were called inactive; i = inactive; · = no result given; + = active, no number; [ ] = dose if it differs, or a comment. Compounds with a hit are over-represented: about 6.5% of the library has one in this group of screens.
SMILES,MK inhibit,Abs 340nm,Autofluor 339,Spn DPM-DC inh,NADH enzymes,Spn PMK inh
COCCCNC(=O)c1c(N)n(-c2cccc(S(N)(=O)=O)c2)c2nc3ccccc3nc12,10.0,1,2.96*,·,3.0%,6.0
O=C(Nn1cnnc1)c1cc2cc(Br)ccc2oc1=O,9.0,1.12,1.16,i,9.0%,9.0
CC1(C)Cc2c(sc3nc(SCC(=O)O)[nH]c(=O)c23)CO1,13.0,1.1,1.17,i,6.0%,0.0
CCOCCSc1nnc2nc(C)cc(C)n12,2.0,1.04,1.15,i,1.0%,0.0
CCC(=O)Nc1ccc(-c2nnc(-c3ccccc3)o2)cc1,4.0,1.02,2.36*,·,7.0%,9.0
CC(C)CCNC(=O)COc1ccc2c3c(c(=O)oc2c1)CCC3,6.0,1.08,3.09*,i,15.0%,18.0
O=C1c2ccccc2NC(c2cnc3ccccc3n2)N1O (stereo not drawn),6.0,1.06,1.51,i,5.0%,9.0
CCOCC(=O)Nc1c(C(=O)OCC)oc2ccccc12,9.0,0.99,1.14,i,6.0%,10.0
CC1CN(C(=O)c2cc3c(=O)n4ccccc4nc3s2)CC(C)O1 (stereo not drawn),0.0,1.12,4.87*,·,9.0%,18.0
Oc1ccccc1/C=N/c1c(-c2ccco2)nc2ccccn12,0.0,1.05,3.65*,·,6.0%,11.0
CCCOc1ccccc1-c1nc2c([nH]1)c(=O)[nH]c(=O)n2C,2.0,1.13,3.72*,·,4.0%,5.0
CC(C)c1nc2oc3c(NCc4ccccn4)ncnc3c2c2c1COC(C)(C)C2,12.0,1,2.99*,+,20.0%,14.0
CCCCN(C)C(=O)CCCCn1c(=O)[nH]c2cc(OCC)c(OCC)cc2c1=O,4.0,1.04,2.19*,i,4.0%,9.0
O=c1c2ccccc2c(/C=N/n2cnnc2)c(O)n1-c1ccccc1F,9.0,1.04,2.97*,i,13.0%,14.0
COc1cc(C(=O)NCCC(=O)NCCN2CCCCCC2)cc(OC)c1OC,0.0,0.99,1.07,i,7.0%,20.0
O=C(NCC1CCCO1)c1ccc(COCC(F)(F)C(F)F)cc1 (stereo not drawn),3.0,1.03,1.23,i,1.0%,0.0
Cc1ccc(CN2CCSc3ccc(C(=O)N4CCN(c5ncccn5)CC4)cc32)cc1,2.0,1.01,4.93*,·,3.0%,3.0
COc1ccc(OCC(O)CN2C(=O)c3ccccc3S2(=O)=O)cc1 (stereo not drawn),0.0,1.07,1.07,i,0.0%,0.0
CC(C)(C)n1nc2c(c1NC(=O)Cc1cccc3ccccc13)CS(=O)C2 (stereo not drawn),8.0,1.04,1.05,i,5.0%,7.0
CCCCCNC(=O)c1c(N)n(/N=C/c2ccco2)c2nc3ccccc3nc12,5.0,1,1.51,i,4.0%,8.0
COc1cc(-c2noc(-c3cccs3)n2)cc(OC)c1OC,5.0,1,1.11,i,6.0%,11.0
Cc1oc2c(CN3CCCC3)c(O)ccc2c(=O)c1-c1ccc(Br)cc1,7.0,1.13,3.78*,·,10.0%,12.0
CCOC(=O)c1sc(NC(=O)c2cc3c(C)nn(-c4ccccc4)c3s2)nc1C,7.0,1.04,1.11,i,9.0%,4.0
COC(=O)CNc1nc(-c2ccccc2F)nc2ccccc12,2.0,0.92,1.11,i,10.0%,28.0*
Cc1cc(NS(=O)(=O)c2ccc(NC(=O)NC3CCCCC3)cc2)no1,6.0,1.03,1.12,i,6.0%,10.0
SMILES,MK inhibit,Abs 340nm,Autofluor 339,Spn DPM-DC inh,NADH enzymes,Spn PMK inh
CCOC(=O)C1CCCN(Cc2ccc(OC)cc2OC)C1 (stereo not drawn),49.0*,1.07,1.13,i,16.0%,0.0
CC(C)Oc1ccc2c(=O)c(-c3ccccc3)coc2c1,7.0,0.97,1.01,i,2.0%,4.0
Nc1nnc(-c2cc3ccccc3oc2=O)s1,7.0,1.04,3.01*,·,5.0%,6.0
O=C(O)Cn1c(-c2ccccc2)nc2ccccc21,9.0,1,1.04,i,8.0%,15.0
c1ccc(N2CCN(c3cnccn3)CC2)nc1,7.0,1.05,0.55,+,21.0%,18.0
CCOCCCn1cnc2c(c1=O)c1nc3ccccc3nc1n2-c1ccccc1,8.0,1.13,2.97*,i,11.0%,13.0
CC(C)(C)c1cc(=O)n2c(C#N)c(C#N)nc2[nH]1,4.0,1.05,5.03*,·,7.0%,9.0
CCOc1ccc2[nH]c(=O)c(CN(Cc3cccs3)Cc3nnnn3C(C)(C)CC)cc2c1,4.0,1.02,2.65*,i,15.0%,11.0
O=C(CN(Cc1ccc(F)cc1)S(=O)(=O)c1ccccc1)N1CCCCC1,7.0,1.04,1.11,i,7.0%,13.0
O=C(Cn1cc2c(n1)CCCCC2)NCc1cccs1,7.0,1.04,1.06,i,5.0%,7.0
CCOC(=O)CCc1c(C)c2ccc(OCC(=O)N(CC)CC)c(C)c2oc1=O,4.0,1.09,3.76*,·,5.0%,6.0
Cc1c(NC(=O)CN2C(=O)c3ccccc3S2(=O)=O)c(=O)n(-c2ccccc2)n1C,9.0,1.02,1.12,i,5.0%,6.0
COc1cccc(-c2csc(N3CCN(C(=O)C4CCCCC4)CC3)n2)c1,6.0,0.98,1.07,i,4.0%,6.0
OCCN(CCO)c1nc(N2CCCCC2)c2nc(N(CCO)CCO)nc(N3CCCCC3)c2n1,4.0,1,2.25*,·,3.0%,2.0
COc1cc(C2c3c(n[nH]c3C)C(=O)N2c2ccc(C)cc2)ccc1O (stereo not drawn),10.0*,0.98,1.04,i,9.0%,0.0
CCOC(=O)c1oc2ccccc2c1NC(=O)COc1cccc(OC)c1,3.0,1.07,2.92*,i,8.0%,11.0
Cc1csc(NC(=O)CNC(=O)OCc2ccccc2)n1,12.0,0.98,0.93,i,8.0%,7.0
Clc1ccc2[nH]c3c(NCCN4CCOCC4)ncnc3c2c1,5.0,1.07,1.42,i,8.0%,12.0
CCOc1nc(-c2ccccc2)ccc1-c1noc(-c2ccc(OC)c(OC)c2)n1,4.0,1.02,1.81,+[fluoresces],4.0%,14.0
Cc1ccc(NC(=O)N(CCCN2CCOCC2)Cc2cc3cc4c(cc3[nH]c2=O)OCO4)cc1,15.0,1.09,2.93*,+,21.0%,15.0
Cc1cc(NC(=O)CCC(=O)N(c2ccccc2)C2(C(=O)NC3CCCCC3)CCCC2)no1,13.0,0.98,1.09,i,8.0%,12.0
COc1ccc2[nH]c(=O)c(CN(C(=O)c3ccncc3)C(C)C)cc2c1,1.0,1.02,1.66,i,5.0%,11.0
Cc1ccc(-c2nnc(CSc3nncn3N)o2)cc1,0.0,1.01,1.07,i,3.0%,6.0
